DT40 TDP1 no CPT: qHTS for Inhibitors of human tyrosyl-DNA phosphodiesterase 1 (TDP1): qHTS in cells in absence of CPT; DT40 Tdp1-/- hTDP1 cells, no CPT, ATP luminescence, 48 h; Potency, µM (highest dose often 46.2 µM), without a hit: top-dose activity change, negative = growth inhibition, hits mostly inhibitors; 420,000 tested, 15% active; further: nearly all actives have a fitted effect of over 55% in size
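Seeded 400 DT40-hTDP1 cells/well (vehicle DMSO, no 20 nM CPT); pinned compounds; ≥48 hr at 37 °C; CellTiter-Glo luminescence as viability measure.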
TDP1 block: inhibitors of human tyrosyl-DNA phosphodiesterase TDP1; Q9NUW8; recombinant TDP1, AlphaScreen DNA substrate cleavage; Potency, µM (doses to about 130 µM), inactives show at the highest dose activity change, negative = inhibition, most hits filed as inhibitors; 350,000 tested, 0.28% active; AID 485290; further: nearly all actives have a fitted effect of over 40% in size
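Enzyme-compound mixtures sat 15 min at room temperature, followed by a 5 min reaction with 15 nM final substrate and 10 min with AlphaScreen beads. Recombinant human Tdp1 was used at 1 nM final.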
RORgamma inh: ROR gamma (mouse) transcription inhibition; Drosophila S2 Gal4-RORgamma UAS-luciferase reporter, 20 h; P51450; Potency, µM (top dose mostly 53.6 µM), without a hit: at the highest dose activity change, negative = inhibition, hits mostly inhibitors; 310,000 tested, 5.4% active; further: nearly all actives have a fitted effect of over 60% in size
Target sequence (P51450 whole entry, looked up, the tested form may be a part): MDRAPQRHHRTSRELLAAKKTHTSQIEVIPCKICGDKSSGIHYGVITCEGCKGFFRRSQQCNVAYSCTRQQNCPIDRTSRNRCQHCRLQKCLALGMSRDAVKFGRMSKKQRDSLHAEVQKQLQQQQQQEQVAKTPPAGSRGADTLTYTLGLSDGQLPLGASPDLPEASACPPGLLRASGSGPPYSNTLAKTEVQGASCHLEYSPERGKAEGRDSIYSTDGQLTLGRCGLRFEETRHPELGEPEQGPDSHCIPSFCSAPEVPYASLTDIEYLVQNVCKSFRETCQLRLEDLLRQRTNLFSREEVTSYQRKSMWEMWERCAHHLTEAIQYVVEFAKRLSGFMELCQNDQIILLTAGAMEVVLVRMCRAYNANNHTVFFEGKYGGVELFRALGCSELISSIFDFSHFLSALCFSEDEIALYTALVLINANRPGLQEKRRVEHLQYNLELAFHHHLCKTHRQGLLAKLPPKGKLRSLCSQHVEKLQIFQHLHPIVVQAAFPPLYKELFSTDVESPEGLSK
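Schneider cells (Drosophila), stable Gal4 DBD–ROR gamma + UAS-luc; 1 hr cmpd preincubation; Cu2+ induction 700 uM final; 20 hr ambient; luminescence.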
TDP1 cell CPT: growth inhibition of DT40 Tdp1-/-;hTDP1 cells with camptothecin (screen for TDP1 inhibitors); chicken DT40 Tdp1-/-;hTDP1 cells + 20 nM CPT, ATP luminescence, 48 h; Potency, µM (highest dose often 46.2 µM), without a hit: at the highest dose activity change, negative = growth inhibition, hits mostly inhibitors; 420,000 tested, 12% active; AID 686979; further: nearly all actives have a fitted effect of over 55% in size
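Chicken DT40 Tdp1-/- cells stably complemented with human TDP1 were seeded at 400 cells/well in medium containing 20 nM camptothecin, exposed to pin-transferred compounds, and grown at 37 °C for at least 48 hr. Viability was read as ATP luminescence.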
VP16 counter: inhibits Gal4-VP16 luciferase reporter, ROR gamma counter-screen; Drosophila S2 Gal4-VP16 UAS-luciferase, luminescence, 20 h; Potency, µM (titrated, usually from 53.6 µM), for the others: at the highest dose activity, negative = inhibition, hits mostly inhibitors; 310,000 tested, 3.5% active;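 further: Gal4-VP16 expression switched on by copper sulfate through the metallothionein promoter; nearly all actives have a fitted effect of over 50% in size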
* marks the source's active call; other numbers are inactive results; ? = inconclusive; nt = no result shown; [ ] = another dose, or the depositor's remark. This is a sample that favours compounds with a hit; in the whole collection about 19% have one here. The call rests on the fitted dose curve; in most records, active means well fitted curve in the direction sought with a large enough effect; inconclusive means small, poorly fitted or top-dose-only effect, or another doubt; inactive means no such curve, though single readings can be large; an effect the other way counts as inactive or inconclusive. On the % scale 0 is the no-effect control and ±100 the full control effect; potency means the concentration at half of the fitted maximal effect.

SMILES	DT40 TDP1 no CPT	TDP1 block	RORgamma inh	TDP1 cell CPT	VP16 counter
Cc1ccccc1NC(=O)N1CCc2ccccc2C1	-3%	0%	-1%	-6%	-1%
NS(=O)(=O)c1ccc(NC(=O)CN2C(=O)COc3ccc(Cl)cc32)cc1	-13%	-1%	nt	-14%	nt
CCCc1c(-c2ccc(F)cc2F)ncn1Cc1ccccc1OC	1.5µM*	nt	nt	2.1µM*	nt
COc1cc(CCC(=O)Nc2ccc(C)c(S(=O)(=O)N3CCCCCC3)c2)cc(OC)c1OC	7.3µM*	1%	nt	10µM*	nt
COc1ccc(CC(NC(=O)c2ccccc2)C(=O)NCC(=O)O)cc1 (stereo not drawn)	3%	7%	3%	5%	1%
O=C(NC(=S)N1CCN(c2ccc(F)cc2)CC1)C12CC3CC(CC(C3)C1)C2	?	3%	1.3µM*	?	3.2µM*
COC(=O)c1c(NC(=O)c2ccco2)sc2c1CCN(C(C)=O)C2	-24%	3%	-22%	?	0%
COc1cc(C)c(C#N)c(OC)n1	-6%	1%	-1%	-7%	-4%
COc1ccc(C(=O)Nn2c(C)nc3ccccc3c2=O)cc1	-22%	nt	15%	-4%	2%
COC(=O)/C(C(C)=O)=C(\C=C\N(C)C)N(C)C	2%	2%	6%	2%	6%
C1CN(CC2CCN(c3nc4nonc4nc3N3CCSCC3)CC2)CCO1	0%	0%	10%	14%	10%
CC(C)CCNC(=O)CCC(=O)NNc1nc2ccccc2c2nc(-c3ccccc3)nn12	21µM*	9%	-4%	21µM*	-7%
O=C(NN=Cc1cccc2ccccc12)C(=O)NN=Cc1cccc2ccccc12	15µM*	nt	nt	?	nt
CCN(C(=O)CSc1nc2ccccc2n1Cc1ccccc1C#N)c1ccccc1	13µM*	1%	nt	15µM*	nt
Cc1cc(N2CCN(C(c3ccccc3)c3ccccc3)CC2)n2ncnc2n1	?	6%	12%	23µM*	13%
Cc1ccc2nc(NC(=O)CCCC(=O)O)sc2c1	?	nt	1.1µM*	-2%	0.79µM*
O=c1c2ccccc2cnn1Cc1ccc(Br)cc1F	?	nt	35%	-22%	8%
Cc1ccc(SCCC(=O)Nc2ccc(OCc3ccccc3)cc2)cc1	-22%	-3%	?	-19%	?
Cc1nc(NC(=O)c2ccc(F)cc2)nc2cc3c(cc12)OCO3	-16%	4%	34%	-2%	3%
O=C(N/N=C/c1ccccn1)c1ccncc1	11%	nt	1%	2%	3%
O=C(Nc1ccccc1Cl)c1ccccc1Oc1ccc(C(F)(F)F)cc1[N+](=O)[O-]	18µM*	11%	23%	23µM*	-9%
O=C(c1ccc(S(=O)(=O)N2CCCCC2)cc1)c1nnc(-c2ccc(Cl)cc2)o1	-14%	3%	2%	?	-6%
C/C(=N\NC(=O)c1ccccc1[N+](=O)[O-])c1ccc(Br)s1	?	6%	19%	-11%	-11%
CCN(CC)S(=O)(=O)c1ccc(NS(=O)(=O)CC23CCC(CC2=O)C3(C)C)cc1 (stereo not drawn)	?	1%	-7%	?	-4%
COc1ccc2c(c1)c(=O)oc1cc(OCC(=O)N3CCc4ccccc4C3)ccc12	?	13µM*	?	?	10%
SMILES	DT40 TDP1 no CPT	TDP1 block	RORgamma inh	TDP1 cell CPT	VP16 counter
Clc1ccc(/C=C\c2nccc3c2[nH]c2ccccc23)cc1	?	-8%	1.6µM*	?	?
COc1cccc(N=c2oc3ccc(OC)cc3cc2-c2nc3ccccc3[nH]2)c1	?	8%	14µM*	?	-26%
OCC1OC(n2cnc3c(NCc4ccco4)ncnc32)C(O)C1O (stereo not drawn)	2.1µM*	3%	0%	2.3µM*	-7%
COC(=O)c1c(NC(=O)C(C)(C)C)sc2c1C(C(=O)OC)CC2 (stereo not drawn)	?	-6%	39%	2%	6%
O=C1CCCc2[nH]c(-c3ccccc3)nc21	-12%	5%	-20%	-6%	-5%
C[C@@]12C(=O)Nc3ccc(F)cc3C(=O)N1[C@H]1c3cc(Cl)ccc3OC[C@@H]1[C@@H]2c1ccccc1	?	0%	nt	?	nt
Cc1noc(C)c1COC(=O)COc1cccc2c1OC(C)(C)C2	0%	2%	13%	-5%	-1%
CCc1nc2sc3c(c2c(=O)n1N)CCC3	?	6%	10%	?	-4%
CCCC(=O)NC(=S)Nc1ccc(S(=O)(=O)Nc2ccc(OCC)cc2)cc1	?	0%	?	12µM*	?
COc1ccc(-c2csc3nc(-c4ccc(Cl)cc4)oc(=O)c23)cc1	-3%	nt	nt	-1%	nt
CN(C(=O)c1cc2c(Cl)nc3ccccc3c2s1)c1cccc(C(F)(F)F)c1	-21%	5%	nt	-4%	nt
CCOC(=O)CCCCCC(=O)Nc1ccc2c(c1)C(=O)N([C@@H](C)CO)C[C@H](C)[C@H](CN(C)S(=O)(=O)c1ccc(OC)cc1)OCCCC[C@H](C)O2	1%	nt	nt	-25%	nt
Cc1nc(N=Nc2ccc(O)cc2)n[nH]1	?	nt	9%	?	-1%
COc1ccccc1-c1nc(NC2CC2)c2ccccc2n1	?	nt	-24%	?	-23%
CC1=NN(C(N)=S)C(=O)C1N=Nc1ccc(C)c(Br)c1 (stereo not drawn)	16µM*	nt	0.71µM*	13µM*	2.8µM*
CS(=O)(=O)c1ccc2nc(NC(=O)CCN3C(=O)c4ccccc4C3=O)sc2c1	-5%	2%	15%	12%	1%
CN(C(=O)c1ccc(Cl)cc1)C1CCS(=O)(=O)C1 (stereo not drawn)	3%	1%	nt	-27%	nt
CCCCCCOc1ccccc1C(N)=O	16µM*	5%	7%	?	3%
O=[N+]([O-])c1ccc2c(c1)C(N1CCOCC1)/C(=C/COc1ccc(F)cc1)O2 (stereo not drawn)	?	0%	?	-30%	3%[0.365 µM]

Screens: PubChem BioAssay, National Center for Advancing Translational Sciences (NCATS)
